Here are results for 14 molecules from PubChem BioAssay.

The source made the active and inactive calls.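 The calls were made as follows, unless noted: active = fluorescence slope after compound addition differing from the mean of all screened samples at 99.7% confidence, in either direction; inactive = the rest.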

Experiment [1] in a line: inhibitors of TNFa-induced NFkB p65 translocation, primary screen, imaging, HUVEC, MLSMR starter and 10KST1 sets (AID 438;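 active = inhibition above 20% together with a positive visual image hit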;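 also: compound added about 3h40 before a 20 min TNFalpha stimulation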;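 as to inhibition: signal is the nuclear over cytoplasmic p65 intensity ratio per well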). The note with it: HUVEC TNFa-induced p65 nuclear translocation; cell count: measured here: nuclei count (cytotoxicity indicator), at 2.08 µM; inhibition: at 2 µM, stronger effect = higher value, 0% TNFa-plus-vehicle, 100% no-TNFa wells.
A short description of experiment [2]: inhibitors of mutant huntingtin aggregation, primary screen, imaging, exon1htt(103Q)mCFP cells, high-content imaging (AID 483;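 active = visual image review flags a hit and inhibition of aggregation exceeds 20%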;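 also: compound exposure lasted 3 days before fixation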;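 as to nuclei count: percent of the per-plate median nuclei count of sample wells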). The note with it: exon1htt(103Q)mCFP cell line, aggregate imaging, at 2 µM; inhibition of aggregation: stronger effect = higher value; nuclei count: measured here: cell count, toxicity.
A short description of experiment [3]: inhibitors of E-selectin induction by TNFa, primary screen, imaging, HUVEC, immunofluorescence, MLSMR starter and 10KST1 sets (AID 487;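 active = visually confirmed hit in the image check and inhibition above 20%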;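 as to inhibition: signal is fraction of cell area covered by stained E-selectin grains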;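 as to nuclei count: 100% = median nuclei count of all wells on the same plate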). The note with it: HUVEC TNFalpha-induced E-selectin immunofluorescence imaging, at 2 µM; inhibition: stronger effect = higher value; nuclei count: measured here: cell number, toxicity.
For experiment [4], the target named is Voltage-gated potassium channel subunit beta-2 (Rattus norvegicus) (UniProt P62483). The experiment in a line: KvBeta enzyme negative modulators, primary screen, biochemical, NADPH fluorescence (AID 622;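 active = fluorescence slope higher than the sample average by over 3 SD, cut at about -0.22 in these data, passing the limit was not always enough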;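 also: slope of raw intensity against log time taken from 70 to 1610 s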). The note with it: recombinant KvBeta, 4-cyanobenzaldehyde reduction, at 10 µM, stronger effect = higher value.
Chain of Voltage-gated potassium channel subunit beta-2 (Rattus norvegicus) (P62483 whole entry, looked up): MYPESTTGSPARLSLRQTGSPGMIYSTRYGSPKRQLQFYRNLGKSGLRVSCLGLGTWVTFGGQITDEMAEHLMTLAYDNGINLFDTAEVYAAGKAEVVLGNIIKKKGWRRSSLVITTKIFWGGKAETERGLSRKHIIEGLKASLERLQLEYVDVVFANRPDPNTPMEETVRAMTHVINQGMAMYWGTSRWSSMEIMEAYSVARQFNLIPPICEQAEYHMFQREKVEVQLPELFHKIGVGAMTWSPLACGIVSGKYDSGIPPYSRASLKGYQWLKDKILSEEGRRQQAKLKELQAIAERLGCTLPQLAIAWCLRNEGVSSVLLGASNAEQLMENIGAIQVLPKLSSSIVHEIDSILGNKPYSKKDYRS
The target is the same in experiment [5]. The experiment in a line: KvBeta positive modulators, primary screen, biochemical, NADPH fluorescence (AID 623;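 active = NADPH fluorescence slope more negative than the mean of all samples by about 3 SD, 99.7% confidence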;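 also: fluorescence intensity change per second fitted from 20 to 320 s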). The note with it: Recombinant KvBeta, NADPH fluorescence decrease slope, 10 min; at 10 µM; stronger effect = lower value.
Experiment [6] has as its target Alpha-2C adrenergic receptor (Homo sapiens) (UniProt P18825). The experiment in a line: modulators of alpha2C/GIRK thallium flux, primary screen, cell-based, HEK293 alpha2C/GIRK1/2 (AID 624).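 Also: slope of fluorescence ratio to pre-addition baseline per second over 15 to 24 s.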 The note with it: thallium flux BTC fluorescence, at 10 µM, actives lie on both sides.
The nature of experiment [7]: inhibitors of Sendai virus-induced IRF3 signaling, primary screen, TLR/RLR signaling modifier project, cell-based, Sendai virus stimulus, luciferase, 10K MLSCN set (AID 602276;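 active = inhibition at or above 50% at 10 µM; inactive = inhibition below 50%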;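 also: firefly luciferase from ISG56 promoter only with Renilla not read in this screen; 0% = Sendai virus plus DMSO and 100% = medium plus DMSO without virus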). As to conditions: HEK293 RL24 IRF3 luciferase reporter, at 10 µM, stronger effect = higher value. (In general: A reporter such as luciferase makes a cellular process visible.)
Experiment [8] is described as follows: inhibitors of poly I:C-induced TLR3 signaling, primary screen, cell-based, poly I:C stimulus, luciferase, 10K MLSCN set (AID 602277;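 active = inhibition of the reporter signal at or above 50%; inactive = inhibition below 50%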). The note with it: HEK293-TLR3 RL24 IRF3 luciferase reporter, at 10 µM, stronger effect = higher value.

Chain of Alpha-2C adrenergic receptor (Homo sapiens) (P18825 whole entry, looked up): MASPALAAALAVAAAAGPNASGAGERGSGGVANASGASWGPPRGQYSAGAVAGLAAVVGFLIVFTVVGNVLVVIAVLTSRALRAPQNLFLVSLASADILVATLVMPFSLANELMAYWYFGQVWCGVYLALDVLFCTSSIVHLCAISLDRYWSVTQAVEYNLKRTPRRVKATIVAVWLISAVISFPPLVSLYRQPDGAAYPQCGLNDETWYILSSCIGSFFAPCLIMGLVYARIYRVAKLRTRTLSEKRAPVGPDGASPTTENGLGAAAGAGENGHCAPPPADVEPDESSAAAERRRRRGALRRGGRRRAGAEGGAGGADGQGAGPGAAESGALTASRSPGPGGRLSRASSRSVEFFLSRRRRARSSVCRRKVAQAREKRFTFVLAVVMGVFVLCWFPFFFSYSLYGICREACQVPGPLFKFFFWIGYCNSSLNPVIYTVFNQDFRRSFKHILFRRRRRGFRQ

The term inhibition denotes the drop in the measured response relative to a control, in per cent. Take `CC(C)CN(CC(C)C)C(=O)CS(=O)(=O)Cc1ccccc1`: the cell count in experiment [1] was found to be 334. The inhibition was -1.2% (inactive) in experiment [1], -51.3% (inactive) in experiment [3], 6.49% (inactive) in experiment [7] and 16.4% (inactive) in experiment [8]. Moreover, in experiment [2], the inhibition of aggregation is -5.8% (inactive). Besides, the nuclei count in experiment [2] amounted to 98.4%; in experiment [3], 116%. In experiment [4], the fluorescence slope was -0.492 (inactive). For the same molecule, the NADPH fluorescence slope in experiment [5] was -6.4e-05 (inactive). Besides, the slope in experiment [6] is 0.00578 (inactive).
On to `CCSc1nncn1/N=C/c1ccc(OC)c(OC)c1`, for which the cell count in experiment [1] turned out to be 403. Further, the inhibition in experiment [1] is -9.6% (inactive); in experiment [3] it was 39.9% (inactive); in experiment [7], -8.45% (inactive); in experiment [8] it was -5.17% (inactive). Moreover, in experiment [2], the inhibition of aggregation was 32.4% (inactive). In addition, the results for the nuclei count in experiment [2] and in experiment [3] were 89.8% and 82.5%, respectively. In addition, the fluorescence slope in experiment [4] is -0.319 (inactive). In addition, the NADPH fluorescence slope in experiment [5] was 2e-05 (inactive). The slope in experiment [6] was 0.00581 (inactive).
As to `CC(C)CSc1nc2ccccc2n1CC(N)=O`, the cell count in experiment [1] amounted to 314. For the same molecule, the inhibition in experiment [1] is 3% (inactive); in experiment [3], 33.6% (inactive); in experiment [7] it was 13.3% (inactive); in experiment [8] it was 15.2% (inactive). The inhibition of aggregation in experiment [2] is -6.3% (inactive). For the same molecule, the nuclei count in experiment [2] amounted to 109%; in experiment [3], 107%. Moreover, in experiment [4], the fluorescence slope was -0.362 (inactive). In addition, the NADPH fluorescence slope in experiment [5] is -4.7e-05 (inactive). For the same molecule, in experiment [6], the slope was 0.00549 (inactive).
Turning to `CCc1noc(C)c1C(=O)NCCc1ccc(OC)c(OC)c1`, in experiment [1], the cell count worked out at 395. The inhibition in experiment [1] is 3.7% (inactive); in experiment [3], 11.4% (inactive); in experiment [7] it was 14.3% (inactive); in experiment [8], 19.8% (inactive). In addition, the inhibition of aggregation in experiment [2] is -16.2% (inactive). Further, the figures for the nuclei count in experiment [2] and in experiment [3] were 121% and 96.9%, respectively. The fluorescence slope in experiment [4] was -0.468 (inactive). In addition, in experiment [5], the NADPH fluorescence slope is -4.2e-06 (inactive). Also, the slope in experiment [6] is 0.00531 (inactive).
As for `Cc1c(C(=O)OCC(C)(C)CN(C)C)oc2ccccc12`, the cell count in experiment [1] is 428. The inhibition in experiment [1] was -3.3% (inactive); in experiment [3], -39.5% (inactive); in experiment [7], -31.4% (inactive); in experiment [8], -27.6% (inactive). Moreover, the inhibition of aggregation in experiment [2] is -15.2% (inactive). Further, the nuclei count in experiment [2] is 107%; in experiment [3], 118%. The fluorescence slope in experiment [4] was -0.328 (inactive). Further, the NADPH fluorescence slope in experiment [5] is 2.8e-05 (inactive). In addition, in experiment [6], the slope is 0.00529 (inactive).
`O=C(CSc1nnc2scc(-c3ccccc3)n12)Nc1nsc(-c2ccccc2)n1`: the cell count in experiment [1] came to 673. The inhibition in experiment [1] was -14.1% (inactive); in experiment [3], 34.5% (inactive); in experiment [7], 9.78% (inactive); in experiment [8], -32.6% (inactive). The inhibition of aggregation in experiment [2] is 2.8% (inactive). Moreover, the nuclei count in experiment [2] is 107%; in experiment [3] it was 97.5%. Besides, the fluorescence slope in experiment [4] was -0.381 (inactive). In addition, the NADPH fluorescence slope in experiment [5] was 1.4e-05 (inactive). In addition, the slope in experiment [6] was 0.00626 (inactive).
On to `Cc1cccc2cc(CN(CCN3CCCC3)C(=O)NC3CCCCC3)c(=O)[nH]c12`, for which, in experiment [1], the cell count worked out at 641. For the same molecule, the inhibition in experiment [1] is -7.5% (inactive); in experiment [3] it was -7.3% (inactive); in experiment [7], 12.6% (inactive); in experiment [8], 38.4% (inactive). The inhibition of aggregation in experiment [2] is -0.1% (inactive). In addition, the nuclei count in experiment [2] came out at 84.8%; in experiment [3] it was 97%. For the same molecule, in experiment [4], the fluorescence slope is -0.428 (inactive). In addition, the NADPH fluorescence slope in experiment [5] is 1e-05 (inactive). Besides, the slope in experiment [6] is 0.00641 (inactive).
With `CCOC(=O)c1cc2c(=O)n3ccccc3nc2n(CC2CCCO2)c1=NC(C)=O` (centres undefined), the cell count in experiment [1] was 617. Moreover, the inhibition in experiment [1] was 3.1% (inactive); in experiment [3], 22.2% (inactive); in experiment [7], 9.86% (inactive); in experiment [8] it was 10.8% (inactive). Also, the inhibition of aggregation in experiment [2] was 18.5% (inactive). Moreover, the nuclei count in experiment [2] was 86.7%; in experiment [3] it was 100%. The fluorescence slope in experiment [4] was -0.441 (inactive). In addition, in experiment [5], the NADPH fluorescence slope was -1.3e-05 (inactive). Moreover, in experiment [6], the slope was 0.00574 (inactive).
For the molecule `Cc1ccn2cc(CCNC(=O)CC(C)(C)C)nc2c1`, in experiment [1], the cell count is 316. Further, the inhibition was 6.4% (inactive) in experiment [1], -3.4% (inactive) in experiment [3], 3.87% (inactive) in experiment [7] and 5.08% (inactive) in experiment [8]. The inhibition of aggregation in experiment [2] was -9.1% (inactive). Besides, the nuclei count in experiment [2] was found to be 95.6%; in experiment [3], 104%. The fluorescence slope in experiment [4] was -0.307 (inactive). In experiment [5], the NADPH fluorescence slope was -5.9e-05 (inactive). For the same molecule, the slope in experiment [6] was 0.00588 (inactive).
Regarding `O=C(O)C1CC=CCC1C(=O)Nc1ccc(S(=O)(=O)N2CCCc3ccccc32)cc1` (centres undefined), in experiment [1], the cell count came to 335. Moreover, the inhibition in experiment [1] was -7.5% (inactive); in experiment [3] it was -43.1% (inactive); in experiment [7], 46% (inactive); in experiment [8], -62.7% (inactive). Besides, the inhibition of aggregation in experiment [2] is -17.2% (inactive). Also, the nuclei count in experiment [2] was 92.3%; in experiment [3], 126%. In addition, the fluorescence slope in experiment [4] is -0.599 (inactive). Besides, the NADPH fluorescence slope in experiment [5] is -3.1e-05 (inactive). Besides, the slope in experiment [6] is 0.00437 (inactive).
Consider `Cc1ccc(-c2cc(C(=O)O)n[nH]2)o1`, for which, in experiment [1], the cell count was determined as 358. For the same molecule, the inhibition is 1% (inactive) in experiment [1], -1.4% (inactive) in experiment [3], 9.01% (inactive) in experiment [7] and 14.9% (inactive) in experiment [8]. Moreover, the inhibition of aggregation in experiment [2] is 3.3% (inactive). The results for the nuclei count in experiment [2] and in experiment [3] were 101% and 97.7%, respectively. Also, in experiment [4], the fluorescence slope was -0.612 (inactive). In experiment [5], the NADPH fluorescence slope was 4.6e-05 (inactive). The slope in experiment [6] was 0.00603 (inactive).
With `Cc1ccc(CCC(=O)Nc2ccc(S(N)(=O)=O)cc2)o1`, the cell count in experiment [1] was determined as 543. The inhibition was 0% (inactive) in experiment [1], -67.7% (inactive) in experiment [3], -2.49% (inactive) in experiment [7] and 2.2% (inactive) in experiment [8]. In experiment [2], the inhibition of aggregation is -16.3% (inactive). In addition, the values for the nuclei count in experiment [2] and in experiment [3] were 111% and 99.7%, respectively. Besides, the fluorescence slope in experiment [4] was -0.614 (inactive). Also, the NADPH fluorescence slope in experiment [5] is 5.3e-06 (inactive). The slope in experiment [6] was 0.00583 (inactive).
As to `c1ccc(-c2cc(N3CCCCC3)ncn2)cc1`, the cell count in experiment [1] is 327. Besides, the inhibition in experiment [1] is 0.7% (inactive); in experiment [3] it was -109% (inactive); in experiment [7], -37.6% (inactive); in experiment [8], -113% (inactive). Also, in experiment [2], the inhibition of aggregation was -3.9% (inactive). Besides, the nuclei count in experiment [2] was found to be 101%; in experiment [3] it was 112%. In experiment [4], the fluorescence slope was -0.485 (inactive). Besides, in experiment [5], the NADPH fluorescence slope was -4.6e-05 (inactive). In experiment [6], the slope is 0.00423 (inactive).
For `O=C(CCOc1ccccc1)NCc1ccccc1`, in experiment [1], the cell count is 729. Also, the inhibition in experiment [1] is -17.6% (inactive); in experiment [3], 12.7% (inactive); in experiment [7], 11.5% (inactive); in experiment [8] it was 12.3% (inactive). In addition, the inhibition of aggregation in experiment [2] is -3.7% (inactive). Besides, the nuclei count in experiment [2] was 97.3%; in experiment [3], 114%. Also, the fluorescence slope in experiment [4] is -0.559 (inactive). Further, the NADPH fluorescence slope in experiment [5] is 7.4e-05 (inactive). Besides, the slope in experiment [6] is 0.00548 (inactive).
